The record followed here is PubChem BioAssay AID652040 (Broad Institute, 2013).

Molecules are shown by their SMILES. Measured potencies and affinities stand elsewhere. Active and inactive are the calls of the source.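 Rule for the calls: active = falling luciferase signal whose fitted half-maximal concentration is at most twice the top tested dose; inconclusive = flat inhibition between 30 and 70% or a poor curve fit; inactive = the rest.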

This assay can be described thus: off-target signal loss in HeLa-CEM21 co-culture – HeLa F-luc CTL cells, cherry-picked, counter-screen for HIV-1 Env fusion inhibitor project, dose response (AID 652040).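 Note: more negative values mean stronger loss of luciferase signal.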 The following applies: HeLa-F-luc CTL cells with CEM21, firefly luciferase counterscreen; series mostly up to 35 µM.
For the compound `O=C(Nc1ccc(N2CCN(C(=O)c3ccc(Cl)cc3)CC2)cc1)c1ccc2c(c1)OCCO2`, the call was inactive.

Turning to `COc1ccc(N2CCn3c2nc2c3c(=O)n(CCCc3ccccc3)c(=O)n2C)c(OC)c1`, the outcome was inactive.

For `CCOC(=O)C1CCN(C(=O)c2ccc3c(c2)C(=O)N(c2ccccc2C)C3=O)CC1`, the compound was called inactive.

Regarding `CCN(CCn1cccn1)C(=O)CC1C(=O)NCCN1CCc1ccccc1` (stereo unspecified), the outcome was inactive.

On to `C=CC[n+]1c(-c2ccc(C)cc2)csc1NNC(=O)Nc1ccccc1`, for which the call was inactive.

On to `CC(OC(=O)c1ccc(NC(=O)CC#N)cc1)C(=O)NCCC1=CCCCC1` (stereo unspecified), for which the result was inactive.

Turning to `Cc1nn(C)c(C)c1CN(C)S(=O)(=O)c1ccc2ccccc2c1`, the compound was classed as inactive.

As to `COc1ccc(NC(=O)C2(C)CCN2Cc2ccccc2OC(F)F)cc1OC` (stereo unspecified), the result was inactive.

Consider `O=C(NNS(=O)(=O)c1ccc(F)cc1F)C1Cc2c(ccc3ccccc23)O1` (stereo unspecified), for which the result was inactive.

With `O=C1COc2ccc(-c3csc(=Nc4ccc(OC(F)F)cc4)n3CC3CCCO3)cc2N1` (stereo unspecified), the compound was classed as inactive.

Consider `O=C(OCCOc1cccc(Cl)c1)c1cc(S(=O)(=O)N2CCCCC2)ccc1N1CCOCC1`, for which the outcome was inactive.

Consider `Cc1ccc(C2CC(=O)c3cnc(N4CCc5ccccc5C4)nc3C2)cc1` (stereo unspecified), for which the compound was called inactive.

Regarding `COc1ccccc1OCC(=O)c1[nH]c(C)c(C(C)=O)c1C`, the outcome was inactive.

As to `CC(=O)c1c(C)[nH]c(C(=O)OCC(=O)Nc2c(C)cccc2C)c1C`, the call was inactive.

With `c1coc(CNc2c3c(nc4ccccc24)CCC3)c1`, the result was inactive.

As for `COC(=O)c1ccc(NC(=O)c2ccc(CN3CCOCC3)cc2)cc1`, the call was inactive.

For the compound `Nc1nc2c(ncn2[C@@H]2O[C@H](C(=O)NCC(c3ccccc3)c3ccccc3)[C@@H](O)[C@H]2O)c(=O)[nH]1`, the compound was called inactive.

Regarding `COc1ccc(OC2C(=O)N(Cc3ccc4c(c3)OCO4)C2c2cccs2)cc1` (stereo unspecified), the result was inactive.

With `Cc1[nH]c2ccccc2c1/C=N\NC(=O)c1ccccc1Cl`, the call was inactive.

For `Cc1onc(-c2ccccc2)c1C(=O)Nc1ccc(Br)cc1Cl`, the compound was classed as inactive.

`COc1ccc(CCN(Cc2cccs2)S(=O)(=O)c2ccc(-n3cnnn3)cc2)cc1OC`: the compound was called inactive.
